High-throughput results: PubChem BioAssay, National Center for Advancing Translational Sciences (NCATS)
PI5P4K alpha inh = PI5P4K alpha (human) kinase inhibition. PI5P4Kalpha enzyme, ADP-Glo luminescence, 60 min; hits give low values. P48426. max response, %. 1.2% of 330,000 active; active = max response of -50% or lower; inconclusive = between -30% and -50%; inactive = -30% or higher; note: value at the top dose of about 77 µM; % is set by controls: 0 for no effect and ±100 for the full control effect
Target sequence (P48426 whole entry, looked up): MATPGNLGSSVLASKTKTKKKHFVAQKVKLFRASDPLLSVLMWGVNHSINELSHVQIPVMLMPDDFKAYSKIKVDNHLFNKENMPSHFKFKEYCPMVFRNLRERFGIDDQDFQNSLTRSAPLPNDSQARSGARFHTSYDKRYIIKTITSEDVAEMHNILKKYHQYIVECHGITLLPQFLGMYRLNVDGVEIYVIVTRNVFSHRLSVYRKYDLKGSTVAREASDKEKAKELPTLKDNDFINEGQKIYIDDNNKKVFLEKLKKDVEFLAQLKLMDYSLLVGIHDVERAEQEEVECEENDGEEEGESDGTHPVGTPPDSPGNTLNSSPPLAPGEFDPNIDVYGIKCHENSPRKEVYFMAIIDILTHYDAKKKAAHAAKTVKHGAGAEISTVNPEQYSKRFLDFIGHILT
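Quantitative HTS of the MLSMR library against PI5P4Kalpha with substrate. ATP added last at 5 microM final; room temperature, 60 minutes. Remaining ATP depleted, ADP converted and read as luminescence.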
BAZ2B block = blocks human BAZ2B | 4.4% of 360,000 active | Potency, µM (titrated, usually from 114 µM), for inactives: at the highest dose activity change, negative = inhibition, most hits filed as inhibitors | AlphaScreen BAZ2B-H3K14Ac peptide displacement; note: potency is the fitted concentration of half-maximal effect; % is set by controls: 0 for no effect and ±100 for the full control effect; nearly all actives have a fitted effect of over 60% in size
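BAZ2B 50 nM plus b-H3(5-23)K14Ac 50 nM, PBS pH 7.4/0.01% Tween-20, 30 min RT; compound added (max 110 uM), 30 min RT; streptavidin donor/Ni-chelate acceptor beads 10 ug/mL final, 20 min dark; AlphaScreen read.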
L3MBTL1 block = L3MBTL1 (human) inhibition | Q9Y468 | AlphaScreen L3MBTL1–H3K9me1 peptide binding | Potency, µM (top dose mostly 57.1 µM), for the others: at the top dose activity, negative = inhibition, hits mostly inhibitors | 0.66% of 230,000 active | AID 485360; note: potency is the fitted concentration of half-maximal effect; % is set by controls: 0 for no effect and ±100 for the full control effect; nearly all actives have a fitted effect of over 60% in size
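Displacement of a biotinylated histone H3(1-15) peptide monomethylated at Lys9 (75 nM) from L3MBTL1 (50 nM) was measured by AlphaScreen after a 30 min room-temperature compound incubation; cefsulodin titration served as intraplate control.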
JMJD2A Tudor = JMJD2A Tudor domain (human) inhibition; AlphaScreen JMJD2A-Tudor / H3K4me3 peptide binding; Potency, µM (highest dose often 114 µM), for inactives: at the highest dose activity change, negative = inhibition, most hits filed as inhibitors; AID 504339; O75164; 4.4% of 390,000 active; note: potency is the fitted concentration of half-maximal effect; % is set by controls: 0 for no effect and ±100 for the full control effect; nearly all actives have a fitted effect of over 50% in size
KDM4E inh = blocks human JMJD2E demethylase activity; B2RXH2; JMJD2E catalytic domain, FDH-coupled NADH fluorescence (FDH is formaldehyde dehydrogenase); Potency, µM (doses to about 57.1 µM), without a hit: at the highest dose activity change, negative = inhibition, most hits filed as inhibitors; 1.6% of 230,000 active; AID 2147; active = well fitted inhibition curve with a large enough effect, not every such curve was filed as active; inconclusive = small, poorly fitted or top-dose-only effect, or another doubt; inactive = no such curve, though single readings can be large or run the other way;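 note: potency is the fitted concentration of half-maximal effect; 0% = wells with enzyme and -100% = buffer wells without enzyme; nearly all actives have a fitted effect of over 50% in size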
HP1b chromo inh = blocks HP1-beta chromodomain binding to methylated histone tails. P83916. AlphaScreen HP1-beta / biotin-H3K9me3 peptide binding. Potency, µM (highest dose often 114 µM), without a hit: at the highest dose activity change, negative = inhibition, actives largely listed as inhibitors. 0.56% of 390,000 active; note: potency is the fitted concentration of half-maximal effect; nearly all actives have a fitted effect of over 70% in size
Target sequence (P83916 whole entry, looked up): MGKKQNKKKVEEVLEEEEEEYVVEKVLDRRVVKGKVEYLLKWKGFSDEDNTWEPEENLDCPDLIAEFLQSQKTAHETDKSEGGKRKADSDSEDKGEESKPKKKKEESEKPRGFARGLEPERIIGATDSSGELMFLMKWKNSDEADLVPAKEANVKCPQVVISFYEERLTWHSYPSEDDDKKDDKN
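AlphaScreen: HP1-beta (50 nM) preformed 30 min with biotin-H3(1-18)K9me3 peptide (50 nM) in PBS pH 7.4, 0.01% Tween-20. Compound added for 30 min at RT, then streptavidin donor/nickel chelate acceptor beads (10 ug/mL) for 30 min.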
* = called active by the depositor; i = inactive; u = inconclusive; x = no result given; ! = not active in a repeat; [ ] = remark or other dose. Hits are enriched below; roughly 5.7% of the tested compounds scored in any of these assays. Unless noted, calls come from the whole dose curve; as a rule, active = well fitted inhibition curve with a large enough effect; inconclusive = small, poorly fitted or top-dose-only effect; inactive = no such curve, though single readings can be large or run the other way.

SMILES	PI5P4K alpha inh	BAZ2B block	L3MBTL1 block	JMJD2A Tudor	KDM4E inh	HP1b chromo inh
CCOC(=O)C1=C(C)N(c2ccc(C)cc2)C(=O)/C1=C\c1ccc(O)c(OC)c1	-6	45µM*	-21%	8.9µM*	2.2µM*	u
CCSC1=NC2(CCCCC2)Nc2sc3c(c21)CCCC3	-26	u	x	22µM*	u	u
COc1ccc(/C=C2\SC(=S)N(CCCC(=O)Nc3ccc(O)cc3)C2=O)cc1	7	-31%	-29%	-19%[11.4 µM]	-5%	23%
COc1cccc(/C=N/Nc2snc(SC)c2C#N)c1	-1	-37%	0%	-17%	i	10%
O=C(CN1CCN(c2ccccc2Cl)CC1)NC1CCCc2ccccc21 (configuration not stated)	27	20µM*	1%	1µM*	u	u
COc1ccccc1-n1c(SCC(=O)NC2CCS(=O)(=O)C2)nc2cc([N+](=O)[O-])ccc21 (configuration not stated)	-7	-2%	7%	-17%	-3%	0%
CN(C)CCCN(C(=O)c1ccc2c(c1)CCCC2)c1nc2c(F)cccc2s1	-3	u	u	45µM*	4%	u
CCN1CCCc2cc(CN(CCN3CCOCC3)C(=S)Nc3cccc(C)c3)ccc21	-5	8.9µM*	x	11µM*	u	u
O=C1CC(c2ccco2)CC(O)=C1C=Nc1ccccc1-c1ccccc1 (configuration not stated)	4	-11%	x	-15%	u	35%
Oc1ccc(Nc2nc(N3CCCC3)c3ccccc3n2)cc1	-22	u	-15%	56µM*	4%	-48%
Cc1ccc(NC(=O)Nc2c(C)n(C)n(-c3ccccc3)c2=O)cc1C	u	-16%	x	14µM*	6%	u
O=C1COc2ccc(C(=O)COC(=O)Cc3c(F)cccc3Cl)cc2N1	-10	-5%	2%	-15%	x	2%
Clc1ccc(OCc2nnc(SCCN3CCCCC3)n2Cc2ccco2)cc1	-4	89µM*	x	u	-5%	13%
O=S(=O)(Nc1ccc(O)c2ccccc12)c1ccc(F)cc1	-13	x	x	50µM*	x	u
CCOC(=O)/C=C/C(=O)OCC(=O)Nc1ccc([N+](=O)[O-])cc1	0	0%	x	-8%	-7%	18%[57 µM]
COc1ccc(NC(=O)c2cccc(F)c2)cc1Cl	2	-6%	x	-1%	-4%	21%
NC(N)=N/N=C/c1ccc(OCc2ccccc2)c(OCc2ccccc2)c1	-4	40µM*	x	u	x	u
C#CCOCCOCCOCCNc1nc(N2CCN(C(=O)[C@H](CCCCN)n3cc(CN)nn3)CC2)nc(N2CCN(C(=O)[C@H](CO)n3cc([C@@H](N)C(C)C)nn3)CC2)n1	4	x	-1%	-32%	x	46%
COc1cc(/C=N/NC(=O)C(Cc2c[nH]c3ccccc23)NC(=O)OCc2ccccc2)cc([N+](=O)[O-])c1O (configuration not stated)	-79*	45µM*	-19%	40µM*	u	u
C/C(Cn1nnc([N+](=O)[O-])n1)=N\NC(=O)c1ccc(O)cc1	9	-3%	x	-10%	3%	21%[57 µM]
Cc1ccccc1CSCC(=O)NC(=O)NCc1ccco1	x	-99%	u	45µM*	-2%	u
CCC(C)(C)NS(=O)(=O)c1cc(-c2cc(C)no2)ccc1C	x	6%	x	-10%	x	11%
CN(C)c1ccc(/C=N/NC(=O)c2ccccn2)cc1	-27	u	1%	-25%	-15%	9%
COc1ccc(N2CCN(C(=O)c3cnc(N4CCCC4)nc3C)CC2)cc1	x	-22%	x	-11%	x	38%
CCC(C)NC(=O)c1sc2nc(C)c(C(=O)Nc3ccc(C)cc3C)c(-c3ccc(NC(C)=O)cc3)c2c1N (configuration not stated)	x	5%	x	-8%	x	32%
SMILES	PI5P4K alpha inh	BAZ2B block	L3MBTL1 block	JMJD2A Tudor	KDM4E inh	HP1b chromo inh
O=C(CCC1CCCN(C(=O)C2CCCC2)C1)NCc1ccc(F)c(F)c1 (configuration not stated)	-6	-12%	18%	-3%	-2%	29%
O=C(OCc1ccccc1)c1cccnc1Cl	-3	18%	-6%	25%	2%	37%
Oc1cccc(/C=N/Nc2ccc(Cl)nn2)c1	-1	-5%	x	-5%	x	45%
Nc1scc2c(C(=O)N/N=C/c3ccc(Cl)cc3)nn(-c3ccccc3)c(=O)c12	x	u	-15%	45µM*	7%	-24%
Cc1cccnc1NC(=O)CN1C(=O)COc2ccc(Cl)cc21	2	56µM*	-5%	0%	x	46%
CCOc1cc(S(=O)(=O)NCCc2c(C)[nH]c3ccc(C)cc23)ccc1F	x	35µM*	x	50µM*	x	-5%
COc1ccc(C/C(C)=N/NC(=S)Nc2ccc(Cl)cc2)cc1	1	-34%	x	-18%	-7%	11%
N#C/C(=N\Nc1cccc(C(F)(F)F)c1)C(=O)c1ccsc1	15	40µM*	-13%	50µM*	-6%	-20%
Cc1cc(C)cc(-n2cccc2/C=C2/C(=N)N3C(=NC2=O)SN=C3S(C)(=O)=O)c1	u	56µM*	x	u	-25%	-19%
C/C=C(\C)[C@H](O)C[Si](C)(C)c1ccccc1	x	x	x	x	3%	x
CCc1ccc2[nH]c3nc(N/N=C/c4ccc(O)cc4O)nnc3c2c1	-15	-31%	-4%	-14%	x	27%
CCn1c(-c2csc(-c3ccc(Cl)cc3)n2)n[nH]c1=S	0	6%	x	-3%	-4%	50%
Cc1ccc(S(=O)(=O)/N=C2\C=C(Nc3ccc(O)cc3)C(=O)c3ccccc32)cc1	-15	x	u	5.6µM*	x	13µM*
COc1ccc(-c2nc(-c3ccccc3)c(NC(C)C)o2)cc1	x	x	x	x	-6%	x
N#Cc1cc(-c2ccccc2)oc1/N=C/c1ccccc1O	3	7%	u	79µM*	-10%	-32%
COc1ccc(C2NC(c3ccc(OC)cc3)C(C)C(=O)C2C)cc1 (configuration not stated)	11	6%	x	16%	x	25%
NC(=O)CSc1nnc2ccc(-c3ccc(Cl)cc3)nn12	-2	89µM*	-3%	-11%	u	28%
CC(=O)N1CCN(CC(C)(C)NS(=O)(=O)c2ccccc2)CC1	1	x	3%	-4%	x	25%
Nc1nc2c(s1)CCc1c-2cnn1-c1ccccc1	u	45µM*	32µM*	25µM*	u	11µM*
CC1CC(c2ccccc2)n2nc(NC(=O)CCc3ccccc3)nc2N1 (configuration not stated)	1	50µM*	-3%	79µM*	-1%	54%
CC(=O)NC(c1ccccc1)c1nc(-c2csc3ccccc23)cs1 (configuration not stated)	18	x	x	x	x	x
